A short description of assay [1]: qHTS assay to identify small molecule agonists of the hypoxia (HIF-1) signaling pathway - cell viability counter screen (AID 1224844; calls by dose curve; note: nearly all actives have a fitted effect of over 50% in size; note: potency is the fitted concentration of half-maximal effect). Put shortly:
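In this counter screen, HRE-bla ME-180 cell viability after 17 hrs of compound exposure at 37C was read by CellTiter-Glo luminescence, multiplexed with the beta-lactamase reporter measurement.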
Background: Quantitative high-throughput screening tests each substance at several concentrations.

Assay [2] is described as follows: qHTS assay to identify small molecule agonists of the hypoxia (HIF-1) signaling pathway (AID 1224846; active = well fitted activation curve with a large enough effect in the signal ratio in the repeat runs, not every such curve was filed as active; the % refers to the signal ratio). Put shortly: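 ME-180 HRE-bla reporter cells; compounds in DMSO, 17 h at 37C; read-out beta-lactamase via CCF4-AM FRET.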
A short description of assay [3]: qHTS assay to identify small molecule agonists of H2AX - cell viability counter screen (AID 1224847; calls by dose curve; note: nearly all actives have a fitted effect of over 30% in size; note: potency is the fitted concentration of half-maximal effect). Put shortly:
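Cytotoxicity counter screen in wild-type CHO-K1 cells: a 3 hr compound treatment at 37C across 15 concentrations, followed by CellTiter-Glo luminescence to gauge viable cells.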

The nature of assay [4]: qHTS assay to identify small molecule antagonists of the estrogen related receptor (ERR) signaling pathway from Tox21 library (AID 1224848). Note: nearly all actives have a fitted effect of over 50% in size. Note: potency is the fitted concentration of half-maximal effect. A digest of the protocol: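 Quantitative high-throughput format: ERR reporter cells (2,000/well) pre-incubated 6 h, treated 18 h at 37 C with compounds in DMSO alongside positive and negative controls, then read by ONE-Glo luminescence.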

A short description of assay [5]: qHTS assay to identify small molecule agonists of the estrogen related receptor (ERR) signaling pathway from Tox21 library (AID 1224849; calls by dose curve; note: nearly all actives have a fitted effect of over 15% in size). The conditions noted are these: ERR reporter cell line, ONE-Glo luciferase, 18 h; at 92.4 µM (top of the series) unless noted. Put shortly:
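Luciferase activity in ERR pathway reporter cells served as the agonist readout; exposure lasted 18 h at 37 C, with ONE-Glo detection after 30 min at room temperature.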

The nature of assay [6]: qHTS RealTime-Glo MT Cell Viability Assay in HepG2 cells - 24 hour (AID 1224867). Note: nearly all actives have a fitted effect of over 50% in size. Note: potency is the fitted concentration of half-maximal effect. A digest of the protocol:
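HepG2 cells were seeded at 600 cells/well together with NanoLuc luciferase and a cell-permeant prosubstrate, preincubated 5 h at 37 C/5% CO2, then pin-dosed with compounds in DMSO. Nonlytic luminescence from viable cells was read at each time point.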

Assay [7] can be described thus: qHTS RealTime-Glo MT Cell Viability Assay in HEK293 cells - 32 hour (AID 1224868). Note: nearly all actives have a fitted effect of over 50% in size. Note: potency is the fitted concentration of half-maximal effect. A digest of the protocol: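 HEK293 cells were seeded at 600 cells/well together with NanoLuc luciferase and cell-permeant prosubstrate, preincubated 5 h at 37 C/5% CO2, then given compound in DMSO by pintool. Luminescence from viable-cell prosubstrate reduction was read repeatedly over 40 h.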

Assay [8] in a line: A CellTox Green Cytotoxicity Assay to monitor cytotoxicity in HEK293 cells - 0 hour (AID 1224869). Note: nearly all actives have a fitted effect of over 50% in size. A digest of the protocol:
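Real-time, in one plate: 600 HEK293 cells/well with dead-cell DNA dye, pinned compound after 5 h, 37 C incubation over 40 h; viable cells give no appreciable fluorescence.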

A short description of assay [9]: qHTS assay to identify small molecule agonists of H2AX (AID 1224845; active = well fitted activation curve with a large enough effect in the signal ratio in the repeat runs, not every such curve was filed as active; the % refers to the signal ratio; note: potency is the fitted concentration of half-maximal effect). Put shortly:
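Wild-type CHO-K1 cells, plated overnight, exposed 3hr at 37C to 15 concentrations (0.76% DMSO final). Lysed, then HTRF anti-pH2AX (S139) cryptate and anti-H2AX-d2 antibodies, 24 hr room temperature; 665/620 nm emission read.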

Values without a mark were called inactive. Records with an inconclusive call do not appear. Active and inactive are the calls of the source. Unless noted, calls come from the whole dose curve; as a rule, active = well fitted curve in the direction sought with a large enough effect in the repeat runs; inconclusive = weak or mixed curves; inactive = no such curve, though single readings can be large; an effect the other way counts as inactive or inconclusive.
% is set by controls: 0 for no effect and ±100 for the full control effect.

Turning to `C=C(C)[C@@H]1CCC2=CCC[C@@H](C)[C@]2(C)C1`, the Potency entry in assay [1], in assay [3], in assay [4], in [6], in assay [7] and in assay [8] was “inactive” each time. For the same compound, the outcome in assay [2] was inactive. In [5], the activity change, positive = activation is -7.47%.
For `CC1(CN2CCC(n3c(=O)[nH]c4ccccc43)CC2)OCc2ccccc2-n2cccc21` (centres undefined), the Potency was 23.9 µM (active) in [1] and 19 µM (active) in assay [7]. The Potency result in assay [8] is “inactive”.
Consider `CC(=O)OCCN(CCOC(C)=O)c1ccc(N=Nc2ccc([N+](=O)[O-])cc2C#N)cc1`, for which the result in assay [2] was inactive. In assay [3], the Potency was 50.5 µM (active). Moreover, in [5], the activity change, positive = activation was -46.9%. Moreover, the Potency result in [6] and in [8] was “inactive” throughout.
Regarding `CN1CCCN=C1COC(=O)C(O)(c1ccccc1)C1CCCCC1` (centres undefined), the Potency result in assay [9], in [3], in assay [4], in assay [6], in [7] and in assay [8] was “inactive” each time. The activity change, positive = activation in assay [5] is 6.85% [at 42.5 µM].
As to `O=C1c2ccccc2C(=O)C1(O)O`, the Potency in assay [9] is 50.8 µM (active). Also, the compound was classed as inactive in assay [2]. For the same compound, the activity change, positive = activation in assay [5] was -26.5%. In addition, the Potency entry in [6], in assay [7] and in assay [8] was “inactive” throughout.
As to `CCCCCCCC/C=C\CCCCCCCCCCCC(=O)O`, in [2], the compound was classed as inactive. Moreover, the Potency result in assay [3], in [6] and in [8] was “inactive” each time.
For the compound `CCOC(=O)c1ccc(C#Cc2ccc3c(c2)C(C)(C)CCS3)nc1`, the Potency entry in assay [1], in assay [6] and in assay [8] was “inactive” each time. In assay [2], the compound was classed as inactive.
Take `CC(C)(C)C(=O)C(=O)O`: the Potency entry in [9], in [6], in assay [7] and in assay [8] was “inactive” in each case. Besides, the compound was called inactive in assay [2].
Consider `c1cc(N(CC2CO2)CC2CO2)ccc1Cc1ccc(N(CC2CO2)CC2CO2)cc1` (centres undefined), for which the Potency entry in assay [3] and in [8] was “inactive” in each case. Further, the activity change, positive = activation in [5] is -66.1%. Moreover, the Potency in assay [7] was 34.7 µM (active).
Regarding `C=CC(=O)[O-].C=CC(=O)[O-].[Zn+2]`, the Potency entry in assay [9], in assay [3], in assay [6], in assay [7] and in assay [8] was “inactive” throughout. Besides, the call in assay [2] was inactive.
Turning to `O=C(OCC(O)CO)c1ccccc1Nc1ccnc2cc(Cl)ccc12` (centres undefined), the Potency entry in assay [1], in assay [6] and in assay [8] was “inactive” in each case. For the same compound, the Potency in [4] is 26.6 µM (active); in assay [7], 8.49 µM (active). For the same compound, the activity change, positive = activation in [5] was -40.1% [at 42.5 µM].
For `O=C1Cc2ccccc2N1c1c(Cl)cccc1Cl`, the Potency result in assay [9], in [6] and in assay [8] was “inactive” throughout. Also, the result in assay [2] was inactive. In addition, the activity change, positive = activation in assay [5] was -43.8%. In addition, the Potency in assay [7] was 24.5 µM (active).
Turning to `O=C(O)CCCCCCCCCCCBr`, the Potency result in assay [9], in assay [4], in assay [6], in assay [7] and in assay [8] was “inactive” throughout. The outcome in assay [2] was inactive.
As for `COC(=O)c1nc(Cl)c(Cl)nc1N`, the results for the Potency in assay [4] and in assay [7] were 29.8 µM (active) and 5.35 µM (active), respectively. The activity change, positive = activation in assay [5] is -72.9% [at 42.5 µM]. Also, in [8], the Potency entry was “inactive”.
Consider `C[C@@H](CN(C)C)CN1c2ccccc2Sc2ccccc21`, for which the Potency in assay [1] was 19 µM (active); in [7] it was 21.3 µM (active). Further, the compound was called inactive in assay [2]. For the same compound, the activity change, positive = activation in assay [5] was -18.9% [at 42.5 µM]. Besides, the Potency result in assay [8] is “inactive”.
For the compound `CCCC(C(=O)OCCN(CC)CC)(c1ccccc1)c1ccccc1`, the activity change, positive = activation in [5] is -35.3% [at 42.5 µM]. Moreover, in [7], the Potency is 21.3 µM (active). Moreover, in assay [8], the Potency result is “inactive”.
On to `Cc1ccc(OC(=O)c2ccccc2O)cc1`, for which the Potency result in assay [1], in [4], in [6], in [7] and in [8] was “inactive” throughout. In addition, in assay [2], the compound was called inactive. In addition, the activity change, positive = activation in assay [5] is 2.99%.
Turning to `CC(C)COCC(CN(Cc1ccccc1)c1ccccc1)N1CCCC1` (centres undefined), the Potency was 49.2 µM (active) in assay [9], 43.8 µM (active) in assay [3], 23.9 µM (active) in assay [6] and 10.7 µM (active) in assay [7]. Moreover, in assay [8], the Potency entry is “inactive”.

Source of the values: PubChem BioAssay (Tox21).
